The nature of assay [1]: qHTS drug screen for cell cycle checkpoint inhibitors in PARPi-resistant BRCA-mutant ovarian cancer cell lines. (AID 1963452). The following applies: PEO1/OlaR viability, CellTiter-Glo luminescence, 96 h, stronger effect = lower value. In a few lines: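 PEO1, PEO4 and PEO1/OlaR ovarian cancer cells, 600 per well, exposed 96 h at 37C to a dilution series. Viability read by CellTiter-Glo luminescence, normalized to DMSO and empty wells; activity summarized as Z-AUC.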
On the technique in general: Quantitative high-throughput screening tests each substance at several concentrations.

Assay [2] is described as follows: KB-3-1 P-gp reporter qHTS against the NCATS DSHEA and TCM libraries (AID 1919975; active means well fitted curve in the direction sought with a large enough effect; an effect the other way counts as inactive or inconclusive; further: 0% is about no effect). The following applies: KB-3-1 parental cells, CellTiter-Glo luminescence viability, 72 h; series mostly up to 26.1 µM. In short, it runs like this:
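Cell viability qHTS: 500 KB-3-1 cells/well, substances in titration, ~72 h, 37C; luminescent CellTiter-Glo read.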

The nature of assay [3]: qHTS Counterscreen for compound interference against the NCATS DSHEA and TCM libraries (AID 1919978; active means well fitted curve in the direction sought with a large enough effect; an effect the other way counts as inactive or inconclusive;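 further: compounds preincubated with 1 µM D-luciferin or buffer before detection reagent; % of control where 0% means no effect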). Conditions: firefly luciferase detection reagent interference, luminescence. In short, it runs like this: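 Interference check: test samples were incubated with D-luciferin (final 1 uM) or buffer only for 15 min, room temperature, in a qHTS titration up to 39.8 uM, then developed with detection reagent and read by luminescence.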

A short description of assay [4]: Dual reporter qHTS for agonist of Pregnane X Receptor (hPXR) against the NCATS DSHEA and TCM libraries: Fluorescence readout (AID 1920058; active means well fitted curve in the direction sought with a large enough effect; an effect the other way counts as inactive or inconclusive; further: 0% is about no effect). The following applies: PXR dual reporter cells; series mostly up to 40 µM. In a few lines: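 In this qHTS counter-read, reporter-bearing HepG2 cells in charcoal-stripped serum received substances for approximately 24 h before viability was assessed fluorometrically with CellTiter-Fluor.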

Assay [5] addresses Nuclear receptor subfamily 1 group I member 2 (Homo sapiens) (UniProt O75469). Put plainly: Dual reporter qHTS for agonist of Pregnane X Receptor (hPXR) against the NCATS DSHEA and TCM libraries: Luminescence readout (AID 1920059; active means well fitted curve in the direction sought with a large enough effect; an effect the other way counts as inactive or inconclusive; further: potency means the concentration at half of the fitted maximal effect). Conditions: hPXR dual reporter cells, luciferase luminescence agonist; series mostly up to 40 µM. In short, it runs like this: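 hPXR-Luc HepG2 cells, 2000/well in 5% charcoal-stripped FBS medium, attached 5 h, then exposed 24 h at 37C to compounds. Viability by CellTiter-Fluor, then luciferase luminescence with ONE-Glo.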

Assay [6] shares this target. Description: Dual reporter qHTS for antagonist of Pregnane X Receptor (hPXR) against the NCATS DSHEA and TCM libraries: Luminescence Readout (AID 1920060; active means well fitted curve in the direction sought with a large enough effect; an effect the other way counts as inactive or inconclusive;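 further: HepG2 cells carrying hPXR luciferase reporter stimulated with rifampicin at 2 µM; 0% is about no effect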). The following applies: hPXR dual reporter cells, luciferase luminescence, antagonist mode; series mostly up to 40 µM. In a few lines:
(§1)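 HepG2 hPXR-Luc, 2000 cells/well, charcoal-stripped FBS medium; 5 h attach; RIF 2 uM final; 24 h 37C/5% CO2; CellTiter-Fluor 1 h, fluor 405/540; ONE-Glo 30 min RT, lum.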

Assay [7] can be described thus: Dual reporter qHTS for antagonist of Pregnane X Receptor (hPXR) against the NCATS DSHEA and TCM libraries: Fluorescence Readout (AID 1920061; active means well fitted curve in the direction sought with a large enough effect; an effect the other way counts as inactive or inconclusive; further: 0% is about no effect). Conditions: PXR dual reporter cells, antagonist mode; series mostly up to 40 µM. In a few lines:
as §1

Assay [8] in a line: qHTS for identification of novel therapeutic agents for treatment of microphthalmiaassociated transcription factor (MiT) renal cell carcinoma (RCC) (AID 1963991).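 Further: curves scaled with 100% = DMSO viability and 0% = empty wells.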 Conditions: CellTiter-Glo, 48 h, stronger effect = lower value. In a few lines: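 UOK109/UOK124/UOK145 (TFE3 fusions, three partners); 500 cells/well; MIPE v4.0, 1912 cpds, 11 conc.; 48 h, 37 C; CellTiter-Glo, 15 min RT; lum. Norm.: DMSO 100%, empty 0%.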

[9] abbreviates: measured here: PEO1 parental Z-AUC.

Records with an inconclusive call do not appear. The source made the active and inactive calls. Unless noted, the call rests on the fitted dose curve.

Data on 15 compounds can be found in PubChem BioAssay (NCATS).

Nuclear receptor subfamily 1 group I member 2 (Homo sapiens), sequence (O75469 whole entry, looked up): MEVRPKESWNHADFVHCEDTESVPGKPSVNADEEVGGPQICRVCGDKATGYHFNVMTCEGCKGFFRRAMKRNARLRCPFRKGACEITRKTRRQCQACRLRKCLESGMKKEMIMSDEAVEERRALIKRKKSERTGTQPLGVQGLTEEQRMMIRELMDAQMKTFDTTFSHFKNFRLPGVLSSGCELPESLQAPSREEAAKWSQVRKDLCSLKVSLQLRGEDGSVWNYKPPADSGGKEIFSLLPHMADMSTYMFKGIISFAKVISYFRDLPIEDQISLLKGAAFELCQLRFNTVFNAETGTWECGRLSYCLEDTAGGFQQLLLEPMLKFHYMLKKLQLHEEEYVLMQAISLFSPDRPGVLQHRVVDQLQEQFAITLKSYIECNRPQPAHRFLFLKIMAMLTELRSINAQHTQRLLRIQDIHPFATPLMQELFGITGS

As to `CCC(=O)NCC[C@@H]1CCc2ccc3c(c21)CCO3`, the figures for the Z-AUC in assay [1], in assay [1] (setting [9]) and in assay [1] (measured here: PEO4 Z-AUC) were -0.993 (inactive), 1.01 and 0.501, respectively.
The like results for `Cc1ccc(NC(=O)c2ccc(CN3CCN(C)CC3)cc2)cc1Nc1nc(-c2cccnc2)cs1` were, in that order, -0.78 (inactive), -0.735 and -0.741.
The like results for `Cc1ccc2c(c1)C(=O)[C@]1(O)CCN(c3ccccc3)C1=N2` were, in that order, 1.54 (inactive), 1.18 and 1.07.
The like results for `Cc1ccc2c(=O)c3cccc(CC(=O)O)c3oc2c1C` were, in that order, 0.508 (inactive), 0.654 and 0.37.
`CC(C)(O)CC(=O)NCCn1ccc2ncnc(Nc3ccc(Oc4cccc(C(F)(F)F)c4)c(Cl)c3)c21`: the Z-AUC in assay [1] is 0.0129 (inactive); in assay [1] (setting [9]) it was -0.0981; in assay [1] (measured here: PEO4 Z-AUC), -0.515.
The like results for `CNC(=O)c1cc(COc2nnc(Nc3ccc(Cl)cc3)c3ccoc23)ccn1` were, in that order, 0.731 (inactive), 0.432 and 0.337.
Take `Cc1nn(Cc2ccccc2Cl)c(C)c1CN(C)CC(O)COc1ccc(Cl)cc1` (centres undefined): the Z-AUC in assay [1] was 0.675 (inactive); in assay [1] (setting [9]), 0.673; in assay [1] (measured here: PEO4 Z-AUC), 0.908.
`O=C(O)CCC=CCC[C@@H]1[C@H](N2CCCCC2)[C@@H](O)C[C@@H]1OCc1ccc(-c2ccccc2)cc1`: the Z-AUC was 0.918 (inactive) in assay [1], -0.0252 in assay [1] (setting [9]) and 0.219 in assay [1] (measured here: PEO4 Z-AUC).
`O=C(NC[C@H](O)CO)c1ccncc1Nc1ccc(I)cc1F`: the Z-AUC in assay [1] was -0.995 (inactive); in assay [1] (setting [9]) it was -0.351; in assay [1] (measured here: PEO4 Z-AUC), -0.367.
For `CC(C)(CO)[C@@H](O)C(=O)NCCC(=O)O`, the outcome in assay [2], in assay [6] and in assay [7] was inactive. Besides, the max response in assay [3] is -1.56% (inactive). In addition, in assay [4], the Potency result was “inactive”. Also, the Potency in assay [5] was 11.2 µM (active). Besides, the results for the Z-AUC in assay [1], in assay [1] (setting [9]) and in assay [1] (measured here: PEO4 Z-AUC) were -0.0324 (inactive), 0.0769 and 0.104, respectively. Further, the z-score in assay [8] (TFE3-RCC UOK109 viability, measured here: UOK109 Z-AUC) was 1.12; in assay [8] (TFE3-RCC viability, measured here: UOK124 Z-AUC), 0.429; in assay [8] (TFE3-RCC viability, measured here: UOK145 Z-AUC), -0.0311.
With `CC1=C(CC(=O)O)c2cc(F)ccc2C1=Cc1ccc(S(C)=O)cc1` (centres undefined), the Z-AUC in assay [1] is -0.123 (inactive); in assay [1] (setting [9]) it was 0.811; in assay [1] (measured here: PEO4 Z-AUC) it was 0.523.
The like results for `CN1CCC(COc2cnc(-c3cccc(Cn4nc(-c5cccc(C#N)c5)ccc4=O)c3)nc2)CC1` were, in that order, -0.437 (inactive), -0.363 and -0.442.
The like results for `CN1N=C(N)c2cn([C@@H]3O[C@H](COP(=O)(O)O)[C@@H](O)[C@@H]3O)c3ncnc1c23` were, in that order, -0.375 (inactive), -0.488 and -0.707.
The like results for `CCCCCCCCCCCCCCCC(=O)O[C@H]1[C@@H](O)[C@@H](O)[C@@H]([C@H](NC(=O)[C@@H]2C[C@@H](CCC)CN2C)[C@H](C)Cl)O[C@@H]1SC` were, in that order, 1.31 (inactive), 0.604 and 0.552.
As for `O=C(O)CCNc1cc(N2CCc3ccccc3CC2)nc(-c2ccccn2)n1`, the Z-AUC was 0.743 (inactive) in assay [1], 0.477 in assay [1] (setting [9]) and 0.175 in assay [1] (measured here: PEO4 Z-AUC).
